Targets with the largest changes are over-represented here; the source holds about 21,000 in all.
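Further: competitive profiling in live THP-1 cells: cysteine peptides tagged with an iodoacetamide desthiobiotin (IA-DTB) probe, intensity after compound treatment relative to DMSO-treated cells.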

Compound in one test: Cc1cc(ccc1-c1ccccc1)C(=O)N1CCCN(CC1)C(=O)CCl [compound 10]
The test is described as follows: probe-labelled cysteine peptide fold change vs DMSO (competition) (log2 fold change); higher = less target engagement (more negative = stronger competition). Particulars: 10 µM; THP-1; incubation time: 4 h.
With “MPP1_Q00013_454_KLQEAFDQACSSPQWVPVSWVY (UniProt Q00013)”, the “probe-labelled cysteine peptide fold change” value was -0.0366.
The same measure, in the same setting: in the case of “MTMR10_Q9NXD2_70_LICSNFK (UniProt Q9NXD2)” it was -0.125.
Consider MCM2_P49736_223_ISDMCK (UniProt P49736), for which the “probe-labelled cysteine peptide fold change” value was -0.124.
For the target “MAPK8_P45983_163_SDCTLK (UniProt P45983)”, the “probe-labelled cysteine peptide fold change” value was -0.283.
In the case of “LRPPRC_P42704_380_EDGPSVFGSFFLQHCVTMNTPVEK (UniProt P42704)”, the “probe-labelled cysteine peptide fold change” value was 0.0471.
Consider “LSM2_Q9Y333_26_NDLSICGTLHSVDQYLNIK (UniProt Q9Y333)”, for which the “probe-labelled cysteine peptide fold change” value was 0.109.
With “MCM6_Q14566_158_THPVHPELVSGTFLCLDCQTVIRDVEQQFK (UniProt Q14566)”, the “probe-labelled cysteine peptide fold change” value stood at 0.0358.
With “MCCC2_Q9HCC0_267_AATGEEVSAEDLGGADLHCR (UniProt Q9HCC0)”, the “probe-labelled cysteine peptide fold change” value was -0.421.
On the same count and under the same terms, the figure for “MARS_P56192_309_QWNTLYLCGTDEYGTATETK (UniProt P56192)” is -0.0161; for “MRPL42_Q9Y6G3_45_STYSPLPDDYNCNVELALTSDGR (UniProt Q9Y6G3)” it is 0.0794.
For the target “MADD_Q8WXG6_1489_LINMTYCPK (UniProt Q8WXG6)”, the “probe-labelled cysteine peptide fold change” value is -0.139.
The same measure, in the same setting: in the case of “MPI_P34949_289_GDCVECMACSDNTVR (UniProt P34949)” it was 0.0622; in that of “LTA4H_P09960_8_PEIVDTCSLASPASVCR (UniProt P09960)”, -0.129.
With “MFSD14A_Q96MC6_465_HCGSHSHPHNTQAPGEAK (UniProt Q96MC6)”, the “probe-labelled cysteine peptide fold change” value is -0.39.
For the target MAK16_Q9BXY0_17_QFCSFK (UniProt Q9BXY0), the “probe-labelled cysteine peptide fold change” value is -0.115.
Consider “LPP_Q93052_524_SLDGIPFTVDAGGLIHCIEDFHKK (UniProt Q93052)”, for which the “probe-labelled cysteine peptide fold change” value was -0.0384.
Take “MEFV_O15553_375_KSPGSLSPQPLPQCK (UniProt O15553)”: the “probe-labelled cysteine peptide fold change” value was -0.229.
For the target “MED1_Q15648_135_VAHHGENPVSCPELVQQLR (UniProt Q15648)”, the “probe-labelled cysteine peptide fold change” value is -0.0375.
Take “MYBBP1A_Q9BQG0_338_HYGEHVCTAK (UniProt Q9BQG0)”: the “probe-labelled cysteine peptide fold change” value came out at 0.0441.
As for “LONP1_P36776_909_AGVTCIVLPAENKK (UniProt P36776)”, the “probe-labelled cysteine peptide fold change” value is -0.00288.
On to “MORC3_Q14149_671_NDAVILPSCVEAEAK (UniProt Q14149)”, for which the “probe-labelled cysteine peptide fold change” value was -0.296.
Still for that read-out and setting: in the case of “MAZ_P56270_424_VHSQGPHHVCELCNK (UniProt P56270)” it was 0.033; in that of “LRRC8A_Q8IWT6_768+776_GNRLECLPVELGECPLLK (UniProt Q8IWT6)”, -0.106; in that of “MLST8_Q9BVC4_34_FWQAHSGICTR (UniProt Q9BVC4)”, -0.182.
In the case of “LMAN1_P49257_230_NDYEFCAK (UniProt P49257)”, the “probe-labelled cysteine peptide fold change” value amounted to 0.239.
On the same count and under the same terms, in the case of “MTRR_Q9UBK8_64_AIAEEICEQAVVHGFSADLHCISESDKYDLK (UniProt Q9UBK8)” it was -0.113.
In the case of “LENG8_Q96PV6_584_SLCMVK (UniProt Q96PV6)”, the “probe-labelled cysteine peptide fold change” value was -0.193.
Consider “MAPK9_P45984_177_TACTNFMMTPYVVTR (UniProt P45984)”, for which the “probe-labelled cysteine peptide fold change” value was -0.494.
In the case of “LRCH3_Q96II8_148_NQLSTLPVHLCNLPLK (UniProt Q96II8)”, the “probe-labelled cysteine peptide fold change” value came out at 0.138.
The same measure, in the same setting: the figure for “LIMS1_P48059_281_AWCVNCFACSTCNTK (UniProt P48059)” is 0.00276.
Turning to “LRRC47_Q8N1G4_367_LHEDLCEK (UniProt Q8N1G4)”, the “probe-labelled cysteine peptide fold change” value was -0.211.
In the case of “MPC2_O95563_54_WGLVCAGLADMARPAEK (UniProt O95563)”, the “probe-labelled cysteine peptide fold change” value was -0.141.
With “MCU_Q8NE86_191_TLVQQLYTTLCIEQHQLNK (UniProt Q8NE86)”, the “probe-labelled cysteine peptide fold change” value is 0.0411.
As for “MCCC2_Q9HCC0_267_AATGEEVSAEDLGGADLHCRK (UniProt Q9HCC0)”, the “probe-labelled cysteine peptide fold change” value is -0.591.
In the case of “MSH6_P52701_687_SELALSALGGCVFYLK (UniProt P52701)”, the “probe-labelled cysteine peptide fold change” value is 0.05.
Take “MAP1S_Q66K74_435+440_VLFPGCTPPACLLDGLVR (UniProt Q66K74)”: the “probe-labelled cysteine peptide fold change” value is -0.0708.
Regarding “MIS18A_Q9NYP9_85_AQLEEEAAAAEERPLVFLCSGCR (UniProt Q9NYP9)”, the “probe-labelled cysteine peptide fold change” value was determined as 0.00435.

Still in this test, the particulars now being: 50 µM; THP-1; incubation time: 4 h.
As to “MPP1_Q00013_454_KLQEAFDQACSSPQWVPVSWVY (UniProt Q00013)”, the “probe-labelled cysteine peptide fold change” value was -0.104.
For the target “MTMR10_Q9NXD2_70_LICSNFK (UniProt Q9NXD2)”, the “probe-labelled cysteine peptide fold change” value is -0.103.
For MCM2_P49736_223_ISDMCK (UniProt P49736), the “probe-labelled cysteine peptide fold change” value is -0.178.
For the target “MAPK8_P45983_163_SDCTLK (UniProt P45983)”, the “probe-labelled cysteine peptide fold change” value was -1.24.
As for “LRPPRC_P42704_380_EDGPSVFGSFFLQHCVTMNTPVEK (UniProt P42704)”, the “probe-labelled cysteine peptide fold change” value was 0.322.
Regarding “LSM2_Q9Y333_26_NDLSICGTLHSVDQYLNIK (UniProt Q9Y333)”, the “probe-labelled cysteine peptide fold change” value amounted to 0.253.
Turning to “MCM6_Q14566_158_THPVHPELVSGTFLCLDCQTVIRDVEQQFK (UniProt Q14566)”, the “probe-labelled cysteine peptide fold change” value is -0.522.
On to “MCCC2_Q9HCC0_267_AATGEEVSAEDLGGADLHCR (UniProt Q9HCC0)”, for which the “probe-labelled cysteine peptide fold change” value is -1.1.
Turning to “MARS_P56192_309_QWNTLYLCGTDEYGTATETK (UniProt P56192)”, the “probe-labelled cysteine peptide fold change” value was found to be 0.0949.
The same measure, in the same setting: in the case of “MRPL42_Q9Y6G3_45_STYSPLPDDYNCNVELALTSDGR (UniProt Q9Y6G3)” it was -0.1; in that of “MADD_Q8WXG6_1489_LINMTYCPK (UniProt Q8WXG6)”, -1.56; in that of “MPI_P34949_289_GDCVECMACSDNTVR (UniProt P34949)”, -0.0489.
Regarding “LTA4H_P09960_8_PEIVDTCSLASPASVCR (UniProt P09960)”, the “probe-labelled cysteine peptide fold change” value was -0.324.
As for “MFSD14A_Q96MC6_465_HCGSHSHPHNTQAPGEAK (UniProt Q96MC6)”, the “probe-labelled cysteine peptide fold change” value was -1.11.
Consider MAK16_Q9BXY0_17_QFCSFK (UniProt Q9BXY0), for which the “probe-labelled cysteine peptide fold change” value is -0.166.
Consider “LPP_Q93052_524_SLDGIPFTVDAGGLIHCIEDFHKK (UniProt Q93052)”, for which the “probe-labelled cysteine peptide fold change” value is -0.452.
Same read-out and setting: in the case of “MEFV_O15553_375_KSPGSLSPQPLPQCK (UniProt O15553)” it was -1.2; in that of “MED1_Q15648_135_VAHHGENPVSCPELVQQLR (UniProt Q15648)”, -0.395.
Take “MYBBP1A_Q9BQG0_338_HYGEHVCTAK (UniProt Q9BQG0)”: the “probe-labelled cysteine peptide fold change” value worked out at 0.083.
As for “LONP1_P36776_909_AGVTCIVLPAENKK (UniProt P36776)”, the “probe-labelled cysteine peptide fold change” value was -0.138.
Consider “MORC3_Q14149_671_NDAVILPSCVEAEAK (UniProt Q14149)”, for which the “probe-labelled cysteine peptide fold change” value was -0.0456.
In the case of “MAZ_P56270_424_VHSQGPHHVCELCNK (UniProt P56270)”, the “probe-labelled cysteine peptide fold change” value is -0.236.
Regarding “LRRC8A_Q8IWT6_768+776_GNRLECLPVELGECPLLK (UniProt Q8IWT6)”, the “probe-labelled cysteine peptide fold change” value was -0.0226.
Take “MLST8_Q9BVC4_34_FWQAHSGICTR (UniProt Q9BVC4)”: the “probe-labelled cysteine peptide fold change” value turned out to be 0.0338.
With “LMAN1_P49257_230_NDYEFCAK (UniProt P49257)”, the “probe-labelled cysteine peptide fold change” value stood at 0.703.
Consider “MTRR_Q9UBK8_64_AIAEEICEQAVVHGFSADLHCISESDKYDLK (UniProt Q9UBK8)”, for which the “probe-labelled cysteine peptide fold change” value is -0.379.
Take “LENG8_Q96PV6_584_SLCMVK (UniProt Q96PV6)”: the “probe-labelled cysteine peptide fold change” value is -1.09.
On the same count and under the same terms, in the case of “MAPK9_P45984_177_TACTNFMMTPYVVTR (UniProt P45984)” it was -1.64; in that of “LRCH3_Q96II8_148_NQLSTLPVHLCNLPLK (UniProt Q96II8)”, 0.0632; in that of “LIMS1_P48059_281_AWCVNCFACSTCNTK (UniProt P48059)”, 0.175.
Take “LRRC47_Q8N1G4_367_LHEDLCEK (UniProt Q8N1G4)”: the “probe-labelled cysteine peptide fold change” value is -0.0285.
In the case of “MPC2_O95563_54_WGLVCAGLADMARPAEK (UniProt O95563)”, the “probe-labelled cysteine peptide fold change” value was -1.31.
Regarding “MCU_Q8NE86_191_TLVQQLYTTLCIEQHQLNK (UniProt Q8NE86)”, the “probe-labelled cysteine peptide fold change” value was -0.0406.
For “MCCC2_Q9HCC0_267_AATGEEVSAEDLGGADLHCRK (UniProt Q9HCC0)”, the “probe-labelled cysteine peptide fold change” value was -1.49.
Still for that read-out and setting: in the case of “MSH6_P52701_687_SELALSALGGCVFYLK (UniProt P52701)” it was 0.296; in that of “MAP1S_Q66K74_435+440_VLFPGCTPPACLLDGLVR (UniProt Q66K74)”, -0.133; in that of “MIS18A_Q9NYP9_85_AQLEEEAAAAEERPLVFLCSGCR (UniProt Q9NYP9)”, -0.0262.

The values above are taken from the supplement of paper PMC12067093, “Discovery and optimisation of a covalent ligand for TRIM25 and its application to targeted protein ubiquitination” (Chemical Science, 2025).
